CCT chaperon mod = changes cytosolic chaperonin activity. purified chaperonin ATPase assay, HTRF ADP detection, 30 min. activity change, % (test concentration not listed), hits read low. 360,000 tested, 0.3% active; in the data active means activity change below about -30%
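First, chaperonin was dispensed at 40 nM or 20 nM final depending on batch activity. Next, compounds were pinned at 76 uM and ATP added at 10 uM. After 30 min at 37 °C, ADP detection reagents ran 30 min at ambient temperature.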
PLK1 PBD inh = blocks phosphopeptide binding to human PLK1 polo-box domain; 360,000 tested, 2.8% active; Plk1 PBD binding of FITC phosphopeptide, fluorescence polarization; Potency, µM, for the others: max response, negative = inhibition, actives largely listed as inhibitors; further: potency means the concentration at half of the fitted maximal effect; series mostly up to about 57 µM; nearly all actives have a fitted effect of over 65% in size
Target sequence (P53350 whole entry, looked up, the tested form may be a part): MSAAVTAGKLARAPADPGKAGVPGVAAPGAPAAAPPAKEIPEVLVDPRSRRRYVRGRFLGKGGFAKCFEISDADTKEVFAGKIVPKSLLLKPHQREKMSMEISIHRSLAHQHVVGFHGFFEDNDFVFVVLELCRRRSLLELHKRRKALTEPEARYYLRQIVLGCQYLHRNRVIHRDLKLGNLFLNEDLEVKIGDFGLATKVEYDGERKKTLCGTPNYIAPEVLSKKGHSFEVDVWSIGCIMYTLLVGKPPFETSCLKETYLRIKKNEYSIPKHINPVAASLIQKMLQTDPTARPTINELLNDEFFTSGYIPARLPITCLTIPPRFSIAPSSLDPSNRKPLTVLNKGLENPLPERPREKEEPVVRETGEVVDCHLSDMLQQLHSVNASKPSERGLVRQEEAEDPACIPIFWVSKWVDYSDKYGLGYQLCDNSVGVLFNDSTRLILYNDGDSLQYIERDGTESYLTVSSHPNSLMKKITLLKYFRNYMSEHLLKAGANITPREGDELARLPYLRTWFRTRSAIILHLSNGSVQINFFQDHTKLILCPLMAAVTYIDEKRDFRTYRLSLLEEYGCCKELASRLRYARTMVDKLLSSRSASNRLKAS
Mm-Cpn inhibitor = blocks the Methanococcus maripaludis chaperonin Mm-Cpn; purified Mm-Cpn ATPase, ADP Transcreener TR-FRET; Potency, µM (doses to about 76.9 µM), for the others: top-dose activity, negative = inhibition, most hits filed as inhibitors; 330,000 tested, 0.031% active; AID 504842; further: potency means the concentration at half of the fitted maximal effect; nearly all actives have a fitted effect of over 80% in size
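Measured: ADP formation by purified Mm-CPN. Conditions: 25 nM protein, 10 uM ATP, Tris pH 7.4 with Mg2+, K+ and DTT, 37°C for 30 min. Detection: Transcreener HTRF after 30 min at room temperature.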
VDR inh = blocks the human vitamin D receptor; VDR-SRC2-3 peptide fluorescence polarization, 2 h; Potency, µM, for the others: max response, negative = inhibition, most hits filed as inhibitors; 400,000 tested, 0.93% active; further: potency means the concentration at half of the fitted maximal effect
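The screen uses fluorescence polarization to detect compounds that interfere with recruitment of the SRC2-3 coactivator peptide to VDR; plates are read after 2 h at room temperature.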
Sfp PPTase inh = inhibitors of Bacillus subtilis Sfp phosphopantetheinyl transferase; Q9F4F7; Biochemical Sfp PPTase activity, qHTS; Potency, µM, without a hit: largest response in the series, negative = inhibition, actives largely listed as inhibitors; 310,000 tested, 3.5% active; AID 1490;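 further: the enzyme is Sfp with the accession as filed and its product quenches rhodamine fluorescence; potency means the concentration at half of the fitted maximal effect; 0% = enzyme reaction without inhibitor and -100% = no enzyme wells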
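After 15 min at room temperature with compound, 15 nM Sfp received 5 uM rhodamine-CoA plus 12.5 uM BHQ-2-ybbR (50 mM Hepes pH 7.6, 10 mM MgCl2). Rate came from the fluorescence difference over 30 min, ex 525/em 598 nm.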
G9a block = G9a (human) methyltransferase inhibition; Q96KQ7; G9a H3K9 monomethylation, AlphaScreen, 2 h; Potency, µM (top dose mostly 102 µM), without a hit: at the highest dose activity, negative = inhibition, usual class: inhibitors; 350,000 tested, 8.8% active; AID 504332; further: potency means the concentration at half of the fitted maximal effect; nearly all actives have a fitted effect of over 75% in size
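Compounds were preincubated with 20 nM G9a for 15 min, after which biotinylated H3K9 peptide (500 nM) and SAM (20 uM) started a 2 h room-temperature reaction. Monomethylated product was quantified by antibody-based AlphaScreen chemiluminescence.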
The depositor's hits bear a star; ? = inconclusive; / = no result shown; [ ] = remark or other dose. The list is not random: actives were taken first. Their share in the collection is about 10%. Unless noted, the call rests on the fitted dose curve; in most records, active means well fitted curve in the direction sought with a large enough effect; inconclusive means small, poorly fitted or top-dose-only effect, or another doubt; inactive means no such curve, though single readings can be large; an effect the other way counts as inactive or inconclusive. Unless noted, on the % scale 0 is the no-effect control and ±100 the full control effect.

SMILES	CCT chaperon mod	PLK1 PBD inh	Mm-Cpn inhibitor	VDR inh	Sfp PPTase inh	G9a block
O=C(Cc1ccccc1)Nc1nnc2n1CCS2	/	/	/	1%	/	10µM*
CCOC(=O)C(Cc1nc(OCc2ccccc2)cc(OCc2ccccc2)n1)=NO	-5	3%	/	-28%	/	/
COc1ccc(OCC(=O)Nc2ccc(C(=O)Nc3ccccc3C(=O)O)cc2)cc1	-1	-25%	0%	0%	24%	-15%
Nc1nc(SCC(=O)O)c2[nH]cnc2n1	/	/	/	-7%	/	/
CCC[C@H]1C[C@H](C(=O)N[C@@H]([C@H]2O[C@@H](SC)[C@@H](O)[C@@H](O)[C@@H]2O)[C@H](C)Cl)N(C)C1	/	/	/	/	26%	-17%[12.7 µM]
Cc1cccc(N=C2NC(=O)/C(=C/c3cccn3C)S2)c1C	-3	-6%	1%	10%	79µM*	?
O=C(CCCCCCCC(=O)c1ccccc1)c1ccccc1	-5	-9%	0%	0%	11%	472%[59 µM]
COc1cccc(CN2CCN(Cc3cc(OC)c(OC)cc3OC)CC2)c1	-3	4%	-2%	2%	56µM*	45µM*
CC(=O)c1cc(C(=O)Nc2ccccc2C(=O)O)oc1C	1	-14%	-9%	13%	7%	50µM*
Cn1cc(CCCC(=O)NCc2ccccc2Cl)c2ccccc21	/	/	/	16%	/	0%[59 µM]
CCc1nnc(NC(=O)CN2CCN(CC)CC2)s1	1	-2%	0%	-5%	7%	79µM*
CCN(CC)C(=O)c1sc2c(c1C)c(=O)n(-c1ccc(Cl)c(Cl)c1)c(=O)n2Cc1cc(=O)n2ccccc2n1	/	/	/	-7%	/	?
Cc1cccc(NC2SC(=O)NC2=O)c1 (stereo unspecified)	-1	-2%	-1%	-15%	-1%	50µM*
COc1ccc2c(=O)c3c(=O)n(Cc4ccccc4)c(C(C)C)nc3oc2c1	1	0%	/	-3%	/	/
O=C(CC1N=C2c3ccccc3N=C(SCc3ccc(Cl)cc3)N2C1=O)NCc1ccco1 (stereo unspecified)	-3	-22%	-8%	0%	?	50µM*
CCOC(=O)c1c(C)oc2nc(C)nc(NCc3ccc(OC)cc3OC)c12	/	/	/	-6%	/	-4%[59 µM]
Cc1cc(C(=O)CN2C(=O)c3ccccc3S2(=O)=O)c(C)n1CC1CCCO1 (stereo unspecified)	2	0%	0%	-3%	-11%	50µM*
CCn1c(SCC(N)=O)nc2sc3c(c2c1=O)CCN(C)C3	0	-4%	2%	6%	-24%	56µM*
COCCn1c(=O)c(-c2cc(F)cc(F)c2)nc2cnc(N3CCN(C)CC3)nc21	/	/	/	-4%	7%	2%[0.501 µM]
COc1ccc2cc(CN(Cc3cccnc3)Cc3nnnn3Cc3ccccc3)c(=O)[nH]c2c1	-5	-2%	-2%	4%	8%	2%

High-throughput results deposited in PubChem BioAssay by National Center for Advancing Translational Sciences (NCATS).
